Experiment [1] in a line: antimalarial activity against Dd2 strain (AID 2302;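 active means growth inhibition above 50% at the single 2 µM test dose, taken to imply half-maximal potency below 2 µM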;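 further: 0% = DMSO untreated growth and 100% = chloroquine plus artemisinin killed control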). Particulars: P. falciparum Dd2 in RBCs, LDH growth readout, 72 h; at 2 µM; active compounds read high.
Experiment [2] is described as follows: HepG2 cytotoxicity, primary screen, cytotoxicity control for P. falciparum antimalarial project, cell-based, ATP luminescence (AID 2303;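 active means inhibition above 50%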;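 further: 0% = DMSO wells and 100% = digitonin-killed cells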). As to conditions: HepG2 viability, 24-48 h, at 10 µM, active compounds read high.
Experiment [3] concerns the target L-lactate dehydrogenase (Plasmodium falciparum (isolate CDC / Honduras)) (UniProt Q27743). Briefly: PfLDH activity inhibition – cell lysate, 3D7 strain, counter-screen for P. falciparum growth inhibition project (AID 2304).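 Further: 0% = vehicle and 100% = reference inhibitor.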 As to conditions: P. falciparum 3D7 crude extract, LDH APAD/NBT absorbance; at 2 µM; active compounds read high. (Counterscreens check selectivity or assay interference.)

Experiment [4] in a line: inhibition of 3D7 malaria parasite growth – strain 3D7 (AID 2306).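 Further: 0% = DMSO wells and 100% = chloroquine plus artemisinin control wells.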 As to conditions: P. falciparum 3D7 erythrocytic growth, LDH absorbance, 72 h; at 2 µM; active compounds read high.
The target of experiment [5] is Calcium-dependent protein kinase 1 (Plasmodium falciparum (isolate 3D7)) (UniProt P62344). Description: PfCDPK1 kinase inhibitors, biochemical, TCAMS library (AID 1159585; cut-off not given, nearly all actives have IC50 up to about 0.98 µM;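 further: inhibitors leave more ATP so luminescence rises with inhibition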). Particulars: recombinant PfCDPK1, Kinase-Glo ATP depletion luminescence. On the technique in general: Kinase-Glo reads ATP consumption through a luciferase reaction.
Experiment [6] concerns the target Plasmodium falciparum protein kinase 6 (PK6, PF3D7_1337100) (UniProt Q8IDW1). Briefly: PfPK6 kinase inhibitors, biochemical, TCAMS library (AID 1159586). As to conditions: recombinant PfPK6, Kinase-Glo ATP depletion luminescence.
Experiment [7] addresses Protein kinase 7 (PK7), Plasmodium falciparum 3D7 (PF3D7_0213400) (UniProt Q7YTF7). Description: inhibition of Plasmodium PK7 catalytic activity – biochemical, TCAMS antimalarial set, Kinase-Glo luminescence (AID 1159587). Particulars: recombinant PfPK7, Kinase-Glo ATP depletion luminescence.
For experiment [8], the target named is Calcium-dependent protein kinase 4 (Plasmodium falciparum (isolate 3D7)) (UniProt Q8IBS5). Description: PfCDPK4 kinase inhibitors, biochemical, TCAMS library (AID 1159588; cut-off not given, nearly all actives have IC50 up to about 0.91 µM). Particulars: recombinant PfCDPK4, Kinase-Glo ATP depletion luminescence.

Unmarked numbers belong to inactive results. For some of these results: Measured potencies and affinities stand elsewhere. The source made the active and inactive calls. Unless noted, how the calls were made is not given here.

Chain of Protein kinase 7 (PK7), Plasmodium falciparum 3D7 (PF3D7_0213400) (Q7YTF7 1-343): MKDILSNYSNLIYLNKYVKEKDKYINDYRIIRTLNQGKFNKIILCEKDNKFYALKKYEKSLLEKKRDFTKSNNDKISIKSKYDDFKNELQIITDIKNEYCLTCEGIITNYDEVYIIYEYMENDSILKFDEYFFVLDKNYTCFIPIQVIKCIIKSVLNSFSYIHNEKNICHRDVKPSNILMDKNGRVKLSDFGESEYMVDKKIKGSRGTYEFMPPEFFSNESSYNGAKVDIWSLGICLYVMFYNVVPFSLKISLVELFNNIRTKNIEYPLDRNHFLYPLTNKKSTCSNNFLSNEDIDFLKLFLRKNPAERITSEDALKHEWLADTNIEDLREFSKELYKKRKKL
Chain of Calcium-dependent protein kinase 4 (Plasmodium falciparum (isolate 3D7)) (Q8IBS5 whole entry, looked up): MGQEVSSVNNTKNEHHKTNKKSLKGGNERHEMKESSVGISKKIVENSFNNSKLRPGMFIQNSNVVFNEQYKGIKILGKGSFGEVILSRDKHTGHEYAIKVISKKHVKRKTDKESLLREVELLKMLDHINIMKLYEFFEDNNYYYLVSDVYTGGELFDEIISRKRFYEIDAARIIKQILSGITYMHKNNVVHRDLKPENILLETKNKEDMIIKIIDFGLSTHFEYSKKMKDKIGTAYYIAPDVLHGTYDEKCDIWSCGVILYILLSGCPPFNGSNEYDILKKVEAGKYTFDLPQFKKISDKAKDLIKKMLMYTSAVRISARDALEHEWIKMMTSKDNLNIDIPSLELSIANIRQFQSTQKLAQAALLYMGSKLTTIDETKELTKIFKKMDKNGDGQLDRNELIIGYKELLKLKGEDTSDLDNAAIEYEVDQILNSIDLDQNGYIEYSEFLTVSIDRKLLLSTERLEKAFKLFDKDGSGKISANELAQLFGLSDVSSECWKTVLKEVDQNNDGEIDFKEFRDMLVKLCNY
Chain of L-lactate dehydrogenase (Plasmodium falciparum (isolate CDC / Honduras)) (Q27743 whole entry, looked up): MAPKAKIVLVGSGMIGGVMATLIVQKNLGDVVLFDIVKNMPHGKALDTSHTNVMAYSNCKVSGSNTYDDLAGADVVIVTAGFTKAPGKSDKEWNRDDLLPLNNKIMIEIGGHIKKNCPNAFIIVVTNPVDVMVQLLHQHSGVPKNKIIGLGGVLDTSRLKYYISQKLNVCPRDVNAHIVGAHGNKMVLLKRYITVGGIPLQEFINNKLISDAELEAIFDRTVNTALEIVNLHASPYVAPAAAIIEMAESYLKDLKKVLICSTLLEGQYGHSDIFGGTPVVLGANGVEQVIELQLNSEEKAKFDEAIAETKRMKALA
Chain of Calcium-dependent protein kinase 1 (Plasmodium falciparum (isolate 3D7)) (P62344 whole entry, looked up): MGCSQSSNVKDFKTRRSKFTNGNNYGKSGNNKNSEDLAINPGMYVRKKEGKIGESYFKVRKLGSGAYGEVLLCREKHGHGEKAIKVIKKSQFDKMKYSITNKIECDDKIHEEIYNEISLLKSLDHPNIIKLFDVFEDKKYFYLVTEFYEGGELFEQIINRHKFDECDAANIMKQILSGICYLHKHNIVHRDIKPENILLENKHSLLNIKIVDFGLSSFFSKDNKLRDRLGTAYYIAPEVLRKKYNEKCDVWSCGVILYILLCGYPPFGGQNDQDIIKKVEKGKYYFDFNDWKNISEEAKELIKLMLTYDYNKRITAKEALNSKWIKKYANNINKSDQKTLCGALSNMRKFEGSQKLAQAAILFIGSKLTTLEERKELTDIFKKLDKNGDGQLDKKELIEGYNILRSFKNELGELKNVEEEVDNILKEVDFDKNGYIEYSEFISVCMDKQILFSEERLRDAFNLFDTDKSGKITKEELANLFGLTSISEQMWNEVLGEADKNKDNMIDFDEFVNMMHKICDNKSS
Chain of Plasmodium falciparum protein kinase 6 (PK6, PF3D7_1337100) (Q8IDW1 1-305): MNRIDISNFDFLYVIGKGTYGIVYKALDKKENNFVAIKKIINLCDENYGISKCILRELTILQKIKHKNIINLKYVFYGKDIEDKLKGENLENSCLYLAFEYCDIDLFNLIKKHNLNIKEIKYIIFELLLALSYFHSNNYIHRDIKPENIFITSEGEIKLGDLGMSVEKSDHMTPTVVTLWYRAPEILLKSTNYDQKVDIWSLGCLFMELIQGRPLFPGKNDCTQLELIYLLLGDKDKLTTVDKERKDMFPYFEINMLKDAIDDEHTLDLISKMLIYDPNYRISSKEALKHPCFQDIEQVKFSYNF

As to `CN1CCC(C(=O)Nc2ccc(-c3ccc(-c4nc5ccccc5[nH]4)cc3)cc2)CC1`, the growth inhibition in experiment [1] is 94% (active); in experiment [4], 101% (active). In addition, the values for the inhibition in experiment [2] and in experiment [3] were 28% and 5%, respectively. Further, the outcome in experiment [5], in experiment [6], in experiment [7] and in experiment [8] was inactive.
In the case of `O=C(Nc1ccnc(-c2cccnc2)n1)c1cc(C(F)(F)F)cc(C(F)(F)F)c1`, the growth inhibition is 12% in experiment [1] and 95% (active) in experiment [4]. Further, the inhibition (usually the relative decrease from the control value, in per cent) is 22% in experiment [2] and -4% in experiment [3]. Further, the result in experiment [5], in experiment [6], in experiment [7] and in experiment [8] was inactive.
For the molecule `Cc1nc(N)nc(N)c1-c1cc(Cl)c(N)c(Cl)c1`, the figures for the growth inhibition in experiment [1] and in experiment [4] were 2% and 94% (active), respectively. The inhibition in experiment [2] was 62% (active); in experiment [3], 6%. Besides, the outcome in experiment [5], in experiment [6], in experiment [7] and in experiment [8] was inactive.
As for `Cc1cc(N2CC=CCC2)nc(/N=C(\N)Nc2ccc(Br)cc2)n1`, the values for the growth inhibition in experiment [1] and in experiment [4] were 41% and 98% (active), respectively. Further, the inhibition in experiment [2] is 10%; in experiment [3], -3%. The result in experiment [5], in experiment [6], in experiment [7] and in experiment [8] was inactive.
As to `N#Cc1cccc(C(=O)Nc2cccc(-c3ccc(C(=O)Nc4cccnc4)cc3)c2)c1`, the growth inhibition in experiment [1] was 10%; in experiment [4] it was 89% (active). In addition, the figures for the inhibition in experiment [2] and in experiment [3] were 39% and -1%, respectively. Also, the outcome in experiment [5], in experiment [6], in experiment [7] and in experiment [8] was inactive.
As to `COc1ccc(NS(=O)(=O)c2ccc(C(=O)Nc3ccc(C(F)(F)F)cc3)cc2)cc1N1CCN(CC2CC2)CC1`, the growth inhibition was -5% in experiment [1] and 92% (active) in experiment [4]. Also, the inhibition in experiment [2] was 15%; in experiment [3], 1%. Also, the result in experiment [5], in experiment [6], in experiment [7] and in experiment [8] was inactive.
On to `CCCC1N=C(N)N=C(N)N1c1ccc(Cl)cc1` (stereo not given), for which the results for the growth inhibition in experiment [1] and in experiment [4] were -2% and 96% (active), respectively. Further, the figures for the inhibition in experiment [2] and in experiment [3] were 14% and 5%, respectively. Also, the result in experiment [5], in experiment [6], in experiment [7] and in experiment [8] was inactive.
`CO/C(=C\C=C\c1cc2cc(Cl)c(Cl)cc2[nH]1)C(=O)NCCN1CCCCC1`: the growth inhibition is 86% (active) in experiment [1] and 81% (active) in experiment [4]. In addition, the inhibition is 16% in experiment [2] and 1% in experiment [3]. In addition, the outcome in experiment [5], in experiment [6], in experiment [7] and in experiment [8] was inactive.
As to `CCOCCCNc1ncc(-c2ccsc2)c(-c2nc(C)cs2)n1`, the growth inhibition was 83% (active) in experiment [1] and 89% (active) in experiment [4]. Also, the inhibition in experiment [2] is 0%; in experiment [3], 1%. Moreover, the result in experiment [5], in experiment [6], in experiment [7] and in experiment [8] was inactive.
For the molecule `CN(c1ccccc1)c1ccnc(/N=C(\N)Nc2ccc(Cl)cc2)n1`, the growth inhibition in experiment [1] is 6%; in experiment [4], 87% (active). Also, the inhibition in experiment [2] was 30%; in experiment [3], -1%. Moreover, the result in experiment [5], in experiment [6], in experiment [7] and in experiment [8] was inactive.
On to `Cc1cccc2[nH]c(-c3ccc(-c4ccc(CN5CCC(C(N)=O)CC5)cc4)cc3)nc12`, for which the growth inhibition in experiment [1] is 32%; in experiment [4] it was 91% (active). For the same molecule, the inhibition in experiment [2] is 8%; in experiment [3], 1%. In addition, the outcome in experiment [5], in experiment [6], in experiment [7] and in experiment [8] was inactive.
Take `O=C(NCCCCN1CCC(c2ccc3c(c2OCCN2CCCC2)CCCC3)CC1)c1ccc(-c2ccc(C(F)(F)F)cc2)cc1`: the growth inhibition is 81% (active) in experiment [1] and 100% (active) in experiment [4]. In addition, the inhibition is 25% in experiment [2] and -6% in experiment [3]. In addition, the outcome in experiment [5], in experiment [6], in experiment [7] and in experiment [8] was inactive.
For `Cc1sc2ncnc(Sc3nnc(N)s3)c2c1C`, the results for the growth inhibition in experiment [1] and in experiment [4] were 100% (active) and 101% (active), respectively. The figures for the inhibition in experiment [2] and in experiment [3] were 9% and -1%, respectively. Further, the result in experiment [5], in experiment [6], in experiment [7] and in experiment [8] was inactive.
As for `CCOc1cc(C)ccc1C1CCN(CCN2CCC(CNC(=O)c3ccc(-c4ccc(C(F)(F)F)cc4)cc3)CC2)CC1`, the growth inhibition in experiment [1] was 89% (active); in experiment [4] it was 98% (active). Also, the inhibition was 53% (active) in experiment [2] and -2% in experiment [3]. Further, the outcome in experiment [5], in experiment [6], in experiment [7] and in experiment [8] was inactive.
`CCCc1cc(C(C)=O)ccc1OCCCON1C(N)=NC(N)=NC1(C)C`: the growth inhibition in experiment [1] and in experiment [4] was 96% (active) in each case. For the same molecule, the inhibition in experiment [2] was 61% (active); in experiment [3], 4%. The outcome in experiment [5], in experiment [6], in experiment [7] and in experiment [8] was inactive.
Consider `Cc1cccc2[nH]c(-c3ccc(-c4ccc(CNCCN5CCNCC5)cc4)s3)nc12`, for which the growth inhibition is -2% in experiment [1] and 88% (active) in experiment [4]. Moreover, the inhibition in experiment [2] was 30%; in experiment [3], 3%. In addition, the result in experiment [5], in experiment [6], in experiment [7] and in experiment [8] was inactive.
Regarding `CC(C)NCc1cccc(-c2ccc(-c3nc4ccccc4[nH]3)cc2)c1`, the growth inhibition was 66% (active) in experiment [1] and 101% (active) in experiment [4]. Also, the inhibition in experiment [2] is 4%; in experiment [3], -2%. The outcome in experiment [5], in experiment [6], in experiment [7] and in experiment [8] was inactive.
On to `CCN(CC)Cc1cc(NC(=O)c2ccccc2O)ccc1Oc1ccc(Cl)cc1`, for which the growth inhibition in experiment [1] was 88% (active); in experiment [4] it was 98% (active). For the same molecule, the inhibition in experiment [2] is 32%; in experiment [3], 3%. Also, the result in experiment [5], in experiment [6], in experiment [7] and in experiment [8] was inactive.
For `COc1cc(C(=O)NCCCN2CCN(c3cccc(Cl)c3)CC2)ccc1-c1nc2cc(Cl)c(F)cc2[nH]1`, the growth inhibition in experiment [1] was 81% (active); in experiment [4], 100% (active). The inhibition was 15% in experiment [2] and 0% in experiment [3]. Also, the result in experiment [5], in experiment [6], in experiment [7] and in experiment [8] was inactive.
As to `O=C(/C=C/c1ccc(Cl)c(Cl)c1)NCCCCCN1CCC(CCNC(=O)Cc2ccc(Cl)cc2)CC1`, the growth inhibition was 0% in experiment [1] and 83% (active) in experiment [4]. The inhibition in experiment [2] was 45%; in experiment [3] it was -8%. Further, the result in experiment [5], in experiment [6], in experiment [7] and in experiment [8] was inactive.

Values taken from PubChem BioAssay.
